About 1,100 (1.7%) of roughly 63,000 compounds were called active. The sample holds actives, similar compounds and a random draw of the others, so the mix is not that of the screen. Potency and affinity values are given separately. Values without a mark were called inactive. Rule as the data show it: active = cytotoxicity above about 50%; inactive = the rest.
assay: cytotoxicity in HPDE-C7 cells, cell-based, fluorescence, HTS (AID 430); details: HPDE-C7 pancreatic duct cells viability, at 10 µM, active compounds read high;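 also: cells exposed to compound for 48 hours before viability readout; 0% = vehicle and 100% = reference cytotoxic drug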

Row | Compound | cytotoxicity
1 | COCCOC(=O)C(C#N)c1nc2ccccc2nc1N1CCN(Cc2ccccc2)CC1 (centres undefined) | 8.9%
2 | CCN1CCN(c2nc3ccccc3nc2C(C#N)C(=O)OCc2ccccc2)CC1 (centres undefined) | 58% (active)
3 | Cc1cc(N2CCN(C(=O)c3ccco3)CC2)n2nc(C)nc2n1 | 3%
4 | O=C1NC(c2cccs2)Nc2sc3c(c21)CCCC3 (centres undefined) | 0.6%
5 | COc1ccc(-c2[nH]c(-c3ccc(F)cc3)nc2SCC(=O)NCc2ccco2)cc1OC | 0.1%
6 | Cc1ccccc1NC(=O)C1CCCN(S(=O)(=O)c2cnc[nH]2)C1 (centres undefined) | -5.3%
7 | COC(=O)c1ccc(OC(=O)c2ccco2)cc1 | -14.5%
8 | Cn1c(=O)[nH]c(=O)c2c1nc(CN1CCN(c3cccc(Cl)c3)CC1)n2Cc1ccccc1Cl | -3.5%
9 | CCN1C(=O)c2ccccc2S(=O)(=O)c2ccc(C(=O)NCc3cccnc3)cc21 | -0.2%
10 | CC1=C(C#N)C(c2cn(-c3ccccc3)nc2-c2cccs2)C(C#N)=C(C)N1 | 41.2%
11 | CCc1c(C)nc2ncnn2c1N1CCC(C(=O)N2CCN(c3ccc(F)cc3)CC2)CC1 | -1.9%
12 | CC(C)NC(=O)Cn1c(SCC(=O)N2CCc3ccccc3C2)nc2ccccc21 | 129% (active)
13 | COc1ccc(-c2noc(-c3ccccc3Cl)n2)cc1OC | 0.6%
14 | Nc1c(S(=O)(=O)c2cccs2)c2nc3ccccc3nc2n1Cc1cccs1 | -1.9%
15 | COc1cc2[nH]c(=O)n(CCC(=O)N3CCN(c4cc(Cl)ccc4C)CC3)c(=O)c2cc1OC | 63.8% (active)
16 | Cc1cc(NC(=O)CSc2nnc3c(C)cc4cc(C)c(C)cc4n23)no1 | 6.8%
17 | CCOC(=O)c1c(C)oc2c1c(C=NCC1CCCO1)c(O)c1ccccc12 (centres undefined) | -16.9%
18 | CCn1c(NC2CCCCC2)nc2ccccc21 | 7.5%
19 | CCOC(=O)C1=C(C)NC(C)=C(C(=O)OCC)C1c1ccc(OC)cc1 | 11.1%
20 | Cn1c(CNc2ccccc2)nc2ccccc21 | -11.4%
21 | CCOC(=O)c1c(C2CCN(C(=O)OCC)CC2)nc2ccccn12 | 0%
22 | COc1cc(S(=O)(=O)N2CCCCC2)ccc1NC(=O)c1ccc(F)cc1 | -7.1%
23 | COc1ccc(C2C(C#N)=C(C)NC3=C2C(=O)c2ccccc23)cc1 (centres undefined) | 55.2% (active)
24 | O=C(Nc1nc2ccccc2[nH]1)c1ccc(F)cc1 | -12.8%
25 | CCOC(=O)c1c(C)nn(Cc2ccccc2)c1N | -1.6%

Row | Compound | cytotoxicity
26 | CC(C)OCCCNc1ncnc2c1cnn2-c1ccccc1 | 26.6%
27 | COC(=O)c1ccccc1NC(=O)c1ccc(COc2ccccc2)o1 | -7.8%
28 | COc1ccc(CNc2nc3c(c(=O)[nH]c(=O)n3C)n2Cc2ccccc2C)cc1 | -5.5%
29 | CC(C)c1ccc(OC(=O)NCCO)cc1 | -0.9%
30 | CCN1C(=O)c2cccc3c(NC(=O)c4cccc(N5C(=O)CCC5=O)c4)ccc1c23 | -19.8%
31 | CS(=O)(=O)c1ccc2nc(NC(=O)Oc3ccccc3)sc2c1 | 3.4%
32 | CC(=O)c1cccc(NC2c3ccccc3C(=O)N2Cc2ccc3c(c2)OCO3)c1 (centres undefined) | 11.4%
33 | Cc1nnc(SCc2cc(=O)[nH]c(Nc3nc(C)c4ccccc4n3)n2)s1 | -0.8%
34 | CCn1c(CSc2nccn2C)nc2cc(C(=O)O)ccc21 | 2.6%
35 | COCCNc1ncnc2c1cnn2-c1ccc(Cl)cc1 | 4.6%
36 | O=C(NCc1ccc2c(c1)OCO2)c1ccc(-c2ccc(Cl)cc2)o1 | 53.5% (active)
37 | Cc1cc(C)c2c(c1)cc(C)c1nnc(SCC(=O)Nc3cc(C)on3)n12 | 20.4%
38 | CCOC(=O)c1[nH]c(C)c(C(=O)NC(C)CC)c1C (centres undefined) | 1.4%
39 | CCc1nccn1S(=O)(=O)c1ccc(C)c(C)c1 | 2.1%
40 | COc1ccc(-c2cc(O)cc(O)c2)cc1 | -7.5%
41 | CC(=O)Nc1ccc(-n2c(C)nc(=O)c(-c3ccccc3)c2C)cc1 | 2.9%
42 | COc1ccc(C2CC(C(F)(F)F)n3nc(C(=O)Nc4ccc5c(c4)OCO5)cc3N2)cc1 (centres undefined) | -7%
43 | COc1cc2c(cc1OC)C(/C(C#N)=N\O)=NC(C)(C)C2 | 13%
44 | Cn1c(=O)c2c(ncn2CC(=O)N2CCCc3ccccc32)n(C)c1=O | -15.8%
45 | C=C(C)COc1ccc(-c2nc(N)ncc2Oc2ccccc2OCC)c(O)c1 | 7.3%
46 | CCOc1ccc(-n2nnnc2SCC(=O)c2ccccc2)cc1 | 59.8% (active)
47 | CCc1nc(NC2CCCCC2)c(C#N)c2c1COC(C)(C)C2 | 63.4% (active)
48 | CCOC(=O)CC(=O)CSc1nc(N)c(C#N)c(-c2ccc(Cl)cc2)c1C#N | 54.7% (active)
49 | Nc1c(Nc2ccccc2)c2ccccc2oc1=O | -3.7%
50 | Cc1cccc(OCc2nnc(SCC(=O)N(C(C)C)C(C)C)n2Cc2ccco2)c1C | -16%

Row | Compound | cytotoxicity
51 | CC12C=CC3(O1)C(C(=O)N(c1cccnc1)C3C(=O)NC1CCCCC1)C2C(=O)Nc1ccccc1 (centres undefined) | -6.3%
52 | O=C(c1cc(Cl)ccc1Cl)N1CCN(c2ccccn2)CC1 | 5.9%
53 | O=C(NCCc1c[nH]c2ccccc12)c1ccc(S(=O)(=O)NCc2ccco2)cc1 | 51.9% (active)
54 | Cc1nc2ccc(S(=O)(=O)NCC(=O)N3CCC(C)CC3)cc2s1 | -1%
55 | Oc1c(CN2CCc3ccccc3C2)cc(Cl)c2cccnc12 | 7.8%
56 | CC(=O)Nc1sc(N)nc1-c1ccccc1 | 3.9%
57 | COc1ccc(F)cc1CN1CCN(c2cc(C)nc3c4c(C)cc(C)nc4nn23)CC1 | 9.9%
58 | O=C(C1COc2ccccc2O1)N1CCN(c2ccc(F)cc2)CC1 (centres undefined) | -9%
59 | Cc1ccc2cc3c(N)c(C(=O)N4CCOCC4)sc3nc2c1 | -0.1%
60 | C=CCN1C(=O)C(CC(=O)O)SC1=Nc1c(C)n(C)n(-c2ccccc2)c1=O (centres undefined) | -3.1%
61 | CSCCC(C(=O)Nc1ccc2c(c1)OCO2)N1C(=O)c2ccccc2C1=O (centres undefined) | 0.6%
62 | O=C(Nc1ccc(-c2noc(CCc3ccccc3)n2)cc1)c1ccco1 | 6.6%
63 | COC(=O)c1ccccc1S(=O)(=O)N(Cc1cc2ccc(OC)cc2[nH]c1=O)CC1CCCO1 (centres undefined) | -2%
64 | CCC(C)(C)n1nnnc1C(c1cc2cc(OC)c(OC)cc2[nH]c1=O)N1CCc2ccccc21 (centres undefined) | 11.4%
65 | O=C(c1ccco1)c1nnn(Cc2ccccc2)c1-c1ccccc1 | -7.7%
66 | N#Cc1c(NC(=O)c2ccc(Br)o2)n(-c2ccccc2)c2nc3ccccc3nc12 | 54.7% (active)
67 | CC(C)C(c1nnnn1CC1CCCO1)N1CCN(Cc2ccc3c(c2)OCO3)CC1 (centres undefined) | -3.2%
68 | CC1CCN(CCCNC(=O)C2CCN(S(=O)(=O)N3CCCCC3)CC2)CC1 | -11.8%
69 | O=C(CSc1nc2cc(Cl)ccc2s1)N1CCN(C(=O)c2ccco2)CC1 | -2.2%
70 | OCC(CO)(CO)N=Cc1c(O)ccc2ccccc12 | 58.9% (active)
71 | c1ccc(Nc2ncnc3c2oc2ccccc23)cc1 | -9.3%
72 | COC(=O)c1ccc(Cl)c(NC(=O)CN2CCOCC2)c1 | 0.1%
73 | Cc1noc(C)c1CSc1nc2ccccc2nc1NS(=O)(=O)c1ccc(Cl)cc1 | 81.1% (active)
74 | CCCc1[nH]nc2c1C(c1ccncc1)C(C#N)=C(N)O2 (centres undefined) | 6.1%
75 | COc1cccc(-c2cc(C(F)(F)F)nc(N3CCCCC3)n2)c1 | -12.8%

Row | Compound | cytotoxicity
76 | COc1cc(C2C3=C(CC(c4ccco4)CC3=O)Nc3ccccc3N2C(C)=O)cc(OC)c1OC (centres undefined) | -7.9%
77 | Cc1ccc2c(c1)c1c3n2CCN(C(=O)CN2CCN(C)CC2)C3CCC1 (centres undefined) | 42.4%
78 | COc1ccc2cc(CN(Cc3ccco3)Cc3nnnn3C3CCCCC3)c(=O)[nH]c2c1 | 23.1%
79 | C=CCOC(=O)C1=C(C)OC(N)=C(C#N)C1c1ccccc1F (centres undefined) | 6.1%
80 | CCOC(=O)C1CCCN(CCCc2ccccc2)C1 (centres undefined) | -2.8%
81 | COc1cccc(Oc2cnc(N)nc2-c2ccc(OC)cc2O)c1 | 52% (active)
82 | N#Cc1c(NC(=O)c2cc(C3CC3)on2)sc2c1CCC2 | 65.1% (active)
83 | COCc1nnc(NC(=O)c2ccc(S(=O)(=O)N(C)c3ccccc3)cc2)o1 | 42.1%
84 | CCOC(=O)c1[nH]c(C)c(C(=O)Nc2ccc(C)cc2C)c1C | 51.9% (active)
85 | CCc1nc2ccccc2n1CC(=O)N(C(C)CC)C1CCS(=O)(=O)C1 (centres undefined) | -20.3%
86 | O=C(Nc1nnc(-c2cccs2)o1)c1cccc(F)c1 | 41.3%
87 | Cc1nn(C(C)(C)C)c(OC(=O)C2CCCC2)c1S(=O)(=O)c1ccccc1 | -9.3%
88 | Cn1c(NCC(O)c2ccccc2)nc2c1c(=O)n(Cc1ccc(Cl)c(Cl)c1)c(=O)n2C (centres undefined) | 69% (active)
89 | O=C(O)C1CCN(c2nc(-c3ccccc3)nc3c2oc2ccccc23)CC1 | 23.4%
90 | CCOC(=O)C1CCCN(Cc2ccc(OC)cc2OC)C1 (centres undefined) | 8.6%
91 | CCOCCCn1c(=S)[nH]c2cc(C(=O)N3CCC(C(N)=O)CC3)ccc2c1=O | 0.3%
92 | C=CCn1c(SCC(=O)NC(=O)NCc2ccco2)nc2sc(CC)cc2c1=O | 57.6% (active)
93 | COc1ccc2[nH]c(=O)c(CN(Cc3nnnn3Cc3ccco3)C3CCCCC3)cc2c1 | 24.6%
94 | O=P(c1ccccc1)(c1ccccc1)C(c1ccco1)N1CCOCC1 (centres undefined) | -5.8%
95 | Cc1ccc2cc3cc(C(=O)N4CCN(C(=O)c5ccco5)CC4)sc3nc2c1 | -0.9%
96 | COc1cc2c(=O)n(Cc3ccccc3)c(=O)n(CC(=O)NCc3ccco3)c2cc1OC | 3.1%
97 | Cc1cccc(S(=O)(=O)c2c(N)n(/N=C/c3ccco3)c3nc4ccccc4nc23)c1 | 26.6%
98 | CC(C)CNc1nc(Oc2ccc(=O)n(C)n2)nc(N2CCOCC2)n1 | -7.6%
99 | O=C(Nc1cccc(C(F)(F)F)c1)C1CCCN(S(=O)(=O)c2cnc[nH]2)C1 (centres undefined) | -7.5%
